The panel holds about 83,000 compounds, 20% with a hit somewhere; the sample as a whole holds those more often.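 Single-dose data. Exposure time 48 hours. Values below 10 considered active.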 A number with no mark means an inactive call. Activity calls are given as the source filed them.
Assays:
Test in all cases: NCI-60 one-dose screen, 48 h (100 = growth as untreated, 0 = no growth, -100 = all killed)
Conditions in all cases: 10 µM unless noted
[1] = test system: DU-145 prostate
[2] = test system: K-562 leukemia
[3] = test system: MALME-3M melanoma
[4] = test system: MDA-MB-231 breast
[5] = test system: RXF 393 renal
[6] = test system: SF-268 CNS
[7] = test system: SF-295 CNS
[8] = test system: SF-539 CNS
[9] = test system: M14 melanoma
[10] = test system: HCT-15 colon
[11] = test system: HT29 colon
[12] = test system: SNB-75 CNS
[13] = test system: SNB-19 CNS
[14] = test system: U251 CNS
[15] = test system: PC-3 prostate
[16] = test system: SK-MEL-5 melanoma
[17] = test system: UACC-62 melanoma
[18] = test system: LOX IMVI melanoma
[19] = test system: SK-MEL-28 melanoma

| Compound | growth [1] | growth [2] | growth [3] | growth [4] | growth [5] | growth [6] | growth [7] | growth [8] | growth [9] | growth [10] | growth [11] | growth [12] | growth [13] | growth [14] | growth [15] | growth [16] | growth [17] | growth [18] | growth [19] |
| --- | --- | --- | --- | --- | --- | --- | --- | --- | --- | --- | --- | --- | --- | --- | --- | --- | --- | --- | --- |
| Cc1cc2c(-c3nc4ccccn4c3N)c(O)c(O)cc2c(O)c1-c1c(C)cc2c(-c3nc4ccccn4c3N)c(O)c(O)cc2c1O | 26% | 14.6% | -0.749% (active) | 13.6% | 25.3% | 20.4% | 2.67% (active) | 14.9% | 25.1% | 17.8% | 8.01% (active) | 18% | 12.8% | 8% (active) | 16.3% | -7.68% (active) | 5.54% (active) | 7.21% (active) | 38.3% |
| CC12O[C@H](C[C@@H](OC(=O)CCC(=O)O)[C@H]1O)n1c3ccccc3c3c4c(c5c6ccccc6n2c5c31)C(=O)NC4=O | 41.8% | 44.5% | -21.6% (active) | 64.3% | -3.02% (active) | 46.4% | 13.1% | -8.98% (active) | -6.7% (active) | 15% | 21.2% | -8.7% (active) | 43.2% | 50.6% | 48% | -19% (active) | -6.1% (active) | 15.9% | 33.8% |
| Cc1ccc(-c2cc3c(SCC(=O)Nc4cc(C(F)(F)F)ccc4Cl)nccn3n2)cc1 | 25.6% | -10.4% (active) | -69.5% (active) | 13.4% | 13.5% | 56.5% | 38.1% | 53.9% | 50.6% | 20.1% | -18.8% (active) |  | 102% | 60% | 41.1% | 48.1% | 97.5% | -6.48% (active) | 84.8% |
| Cc1cc(N(CCNc2ccnc3cc(Cl)ccc23)Cc2cccs2)nc(Cl)n1 | 23.9% | -50.9% (active) | -29.4% (active) | -35.7% (active) | -63.3% (active) | 19.3% | -44.6% (active) | -92.2% (active) | -67.3% (active) | 1.01% (active) | -21.5% (active) | -84.5% (active) | 38.3% | -57.3% (active) | 21.1% | -31.2% (active) | 13.4% | -74.4% (active) | -43.4% (active) |
| CN(N)c1nc2sc3c(c2c(=O)[nH]1)CCCC3 | 101% | 109% | 88.7% | 102% | 108% | 95.9% | 93% | 98.7% | 98.7% | 99.6% | 90.4% | 91.9% | 105% | 92.1% | 94.9% | 106% | 110% | 102% | 114% |
| CN1CCN(c2nc(NCCNc3ccnc4cc(Cl)ccc34)c3ccccc3n2)CC1 | 34.6% | -14.1% (active) | -57.4% (active) | -10.8% (active) | -35.8% (active) | 32.6% | -38.7% (active) | -78.4% (active) | -63.3% (active) | 16.1% | 0.651% (active) | 74.7% | 34.8% | 9.01% (active) | 30.4% | -97.5% (active) | -55.1% (active) | -56% (active) | -58.5% (active) |
| COc1ccc2c(CCc3ccc(Cl)cc3)c3[n+](cc2c1OC)CCc1cc2c(cc1-3)OCO2 | 67.5% | 33.5% | 55.5% | 66.7% |  | 49% | 43.3% | 53.1% | 37.9% | 111% | 43.1% | 58% | 28.3% | 22.4% | 36.4% | 18.2% | 30.1% | 50.9% |  |
| Cc1cc(N(CCNc2ccnc3cc(Cl)ccc23)Cc2ccc3c(c2)OCO3)nc(N2CCCC2)n1 | 29.7% | -33.2% (active) | -72.8% (active) | -8.4% (active) | -70.7% (active) | 22.8% | -65.3% (active) | -93.3% (active) | -78.2% (active) | 0.301% (active) | -10.2% (active) | -46.7% (active) | 26.5% | -17.6% (active) | 36.1% | -96.9% (active) | 18.2% | -80.9% (active) | -58.7% (active) |
| Clc1ccc2c(NCCCNCc3ccc4c(c3)OCO4)ccnc2c1 | 58.1% | -10.9% (active) | -69.6% (active) | 12.9% | 19% | 62% | 59.8% | -86.7% (active) | -72.5% (active) | 13.2% | 4.6% (active) | 96.2% | 88.7% | 10.6% | 51.6% | -96% (active) | 89.8% | 8.83% (active) | 51.2% |
| ClCc1ccc(-c2ccc(Cn3cnc4c(Cl)nc(Cl)nc43)cc2)cc1 | -93.4% (active) | 9.48% (active) | -20% (active) | -37.7% (active) |  | -13.5% (active) | -74.2% (active) | -86.9% (active) | 48.3% | -44.3% (active) | 0.0492% (active) | -26.9% (active) | 0.603% (active) | -79.2% (active) | -95.6% (active) | -67.7% (active) | -13.6% (active) | -70.8% (active) |  |
| [2H]C1([2H])[C@H](C)O[C@H](C)C([2H])([2H])N1c1ccc(NC(=O)c2cccc(-c3ccc(OC(F)(F)F)cc3)c2C)cn1 | 80.1% | 38.2% | 68.2% | 74.9% | 90% | 71.6% | 73.3% | 81.6% | 77% | 84.2% | 61.2% | 72.1% | 65.7% | 65.3% | 62.1% | 53.9% | 52.8% | 68.4% | 89.2% |
| Cc1ccc(NC(=O)NC(=O)CSc2nc3ccccc3nc2C)cc1 | 85% | 44.8% | 71.1% | 73.1% | 90.4% | 86.5% | 43.7% | 65.5% | 74.9% | 89% | 67.5% | 70.8% | 80.8% | 84.2% | 67% | 38.7% | 52.5% | 58.8% | 75.2% |
| Cc1cc(N2CCCC2)nc(N(CCCNc2ccnc3cc(Cl)ccc23)Cc2ccc3c(c2)OCO3)n1 | 27.9% | -15.4% (active) | -76.9% (active) | 4.2% (active) | -66.1% (active) | 31.2% | -62% (active) | -90.5% (active) | -83.4% (active) | 3.01% (active) | -23.9% (active) | 3.65% (active) | 23.5% | -9.48% (active) | 20.7% | -96.8% (active) | -32.9% (active) | -78.3% (active) | -82% (active) |
| Nc1ncnc2c1ccn2-c1cccc(NC(=O)c2ccc(N3CCOCC3)c(C(F)(F)F)c2)c1 | 57.8% | 21% | 65.3% | 46.6% | 19.4% | 55% | 28.6% | 46.9% | 44.5% | 31.5% | 38.2% | 67.3% | 95.7% | 39.5% | 35.6% | 41.6% | 43.4% | 41.2% | 81.2% |
| CCN1CCN(c2cc(C)nc(N(CCCNc3ccnc4cc(Cl)ccc34)Cc3cccs3)n2)CC1 | 26.4% | -14.2% (active) | -85.7% (active) | -20% (active) | -53.8% (active) | 7.31% (active) | -69.4% (active) | -89.8% (active) | -84% (active) | 3.14% (active) | 1.82% (active) | -5.92% (active) | 12.5% | 0.735% (active) | 32.8% | -97.4% (active) | -19.8% (active) | -73.5% (active) | -65.9% (active) |
| Clc1ccc(/C=C/c2cc(N3CCOCC3)c3cc(Cl)c(Cl)cc3n2)cc1 | 60.2% | 86.3% | 56% | 59.3% | 81.1% | 58% | 95.9% | 62.3% | 98.5% | 97.4% | 93.1% | 69.7% | 108% | 81.4% | 37.2% | 93.9% | 98.6% | 99.6% | 105% |
